Source: PubChem BioAssay
In the library only some 12% were active in any assay of this set; here they are far more common.
JMJD2A Tudor inh: blocks the human JMJD2A Tudor domain. actives 4.4% (n = 390,000). AlphaScreen JMJD2A-Tudor / H3K4me3 peptide binding. O75164. Potency, µM (titrated, usually from 114 µM), without a hit: at the top dose activity change, negative = inhibition, hits mostly inhibitors; also: % is scaled to controls: 0 for no effect and ±100 for the full control effect; nearly all actives have a fitted effect of over 50% in size
G9a inh: inhibitors of human histone lysine methyltransferase G9a. Potency, µM (top dose mostly 102 µM), for inactives: at the highest dose activity, negative = inhibition, usual class: inhibitors. actives 8.8% (n = 350,000). AID 504332. Q96KQ7. G9a H3K9 monomethylation, AlphaScreen, 2 h; also: % is scaled to controls: 0 for no effect and ±100 for the full control effect; nearly all actives have a fitted effect of over 75% in size
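Signal arises when biotinylated H3K9 peptide, once monomethylated, bridges streptavidin donor and antibody-captured acceptor beads. Enzyme at 20 nM was preincubated 15 min with test compounds; peptide 500 nM and SAM 20 uM then reacted for 2 h.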
Sfp inh: Sfp phosphopantetheinyl transferase inhibition. Biochemical Sfp PPTase activity, qHTS. Potency, µM, without a hit: largest response in the series, negative = inhibition, actives largely listed as inhibitors. actives 3.5% (n = 310,000). AID 1490;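 also: the enzyme is Sfp with the accession as filed and its product quenches rhodamine fluorescence; 0% = enzyme reaction without inhibitor and -100% = no enzyme wells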
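After 15 min at room temperature with compound, 15 nM Sfp received 5 uM rhodamine-CoA plus 12.5 uM BHQ-2-ybbR (50 mM Hepes pH 7.6, 10 mM MgCl2). Rate came from the fluorescence difference over 30 min, ex 525/em 598 nm.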
HP1b binding inh: HP1-beta chromodomain-methylated histone interaction inhibition; P83916; AlphaScreen HP1-beta / biotin-H3K9me3 peptide binding; Potency, µM (highest dose often 114 µM), without a hit: at the highest dose activity change, negative = inhibition, actives largely listed as inhibitors; actives 0.56% (n = 390,000); AID 540317; also: nearly all actives have a fitted effect of over 70% in size
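HP1-beta protein (50 nM final) preincubated 30 min at room temperature with biotinylated H3(1-18)K9me3 peptide (50 nM) in PBS pH 7.4, 0.01% Tween-20, then compound added for 30 min. AlphaScreen streptavidin donor/nickel chelate acceptor beads (10 ug/mL final), 30 min dark, luminescence read.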
L3MBTL1 inh: inhibitors of human L3MBTL1 | AlphaScreen L3MBTL1–H3K9me1 peptide binding | AID 485360 | actives 0.66% (n = 230,000) | Q9Y468 | Potency, µM (doses to about 57.1 µM), for the others: at the top dose activity, negative = inhibition, hits mostly inhibitors; also: % is scaled to controls: 0 for no effect and ±100 for the full control effect; nearly all actives have a fitted effect of over 60% in size
Target sequence (Q9Y468 whole entry, looked up): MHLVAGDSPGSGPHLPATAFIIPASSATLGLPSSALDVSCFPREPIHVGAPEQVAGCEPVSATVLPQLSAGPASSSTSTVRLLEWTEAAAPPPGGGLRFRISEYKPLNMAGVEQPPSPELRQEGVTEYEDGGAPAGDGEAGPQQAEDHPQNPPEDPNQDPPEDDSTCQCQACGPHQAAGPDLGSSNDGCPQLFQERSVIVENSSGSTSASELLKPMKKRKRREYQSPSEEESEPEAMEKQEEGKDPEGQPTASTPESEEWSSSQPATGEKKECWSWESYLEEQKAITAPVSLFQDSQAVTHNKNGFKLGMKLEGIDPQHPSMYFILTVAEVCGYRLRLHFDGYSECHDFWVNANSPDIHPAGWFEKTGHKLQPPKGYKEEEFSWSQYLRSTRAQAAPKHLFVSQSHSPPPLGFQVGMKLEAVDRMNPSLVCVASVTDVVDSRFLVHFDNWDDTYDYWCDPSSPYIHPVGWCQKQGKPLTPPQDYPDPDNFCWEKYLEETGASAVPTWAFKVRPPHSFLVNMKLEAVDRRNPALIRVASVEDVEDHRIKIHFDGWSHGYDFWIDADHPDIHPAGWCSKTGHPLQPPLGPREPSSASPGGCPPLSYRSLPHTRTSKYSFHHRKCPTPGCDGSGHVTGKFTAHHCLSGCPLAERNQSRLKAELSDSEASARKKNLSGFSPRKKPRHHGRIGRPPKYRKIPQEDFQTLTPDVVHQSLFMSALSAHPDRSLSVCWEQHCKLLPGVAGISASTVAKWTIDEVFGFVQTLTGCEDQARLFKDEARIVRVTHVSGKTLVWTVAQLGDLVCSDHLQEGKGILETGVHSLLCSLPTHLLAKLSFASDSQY
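First, the protein-peptide complex forms for 30 min at room temperature (L3MBTL1 50 nM, biotinylated H3K9me1 peptide 75 nM). Next, compounds are pin-transferred and incubated 30 min. Finally, AlphaScreen beads are added and read after 30 min.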
BAZ2B inh: inhibitors of human BAZ2B bromodomain. Potency, µM (doses to about 114 µM), without a hit: top-dose activity change, negative = inhibition, usual class: inhibitors. actives 4.4% (n = 360,000). AlphaScreen BAZ2B-H3K14Ac peptide displacement; also: % is scaled to controls: 0 for no effect and ±100 for the full control effect; nearly all actives have a fitted effect of over 60% in size
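Multi-concentration screen (max 110 uM) measuring displacement of acetylated histone H3 peptide from BAZ2B by AlphaScreen, using 50 nM protein, 50 nM peptide and 10 ug/mL streptavidin donor plus Ni-chelate acceptor beads.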
The depositor's hits bear a star; ? = inconclusive; nt = no result shown; ! = a repeat was not active; [ ] = dose if it differs, or a comment. Calls follow the shape of the dose curve; as a rule, active = well fitted curve in the direction sought with a large enough effect; inconclusive = small, poorly fitted or top-dose-only effect, or another doubt; inactive = no such curve, though single readings can be large; an effect the other way counts as inactive or inconclusive. Potency is read from the fitted curve at half-maximal effect.

SMILES	JMJD2A Tudor inh	G9a inh	Sfp inh	HP1b binding inh	L3MBTL1 inh	BAZ2B inh
CCC(CO)Oc1cc(NCc2ccccc2)c2ncn(C(C)C)c2c1 (stereo not given)	?	nt	nt	13.6%	-25.0%	nt
CCCC1(CCC)NC(=O)N(CC(=O)N2CCc3ccccc32)C1=O	-4.5%	nt	nt	14.1%	3.0%	nt
CCOc1ccc(CC(=O)C2=C(N3CCOCC3)CC(C)(C)CC2=O)cc1OCC	-18.6%	25.1µM*	-2.3%	28.0%	nt	-23.7%
CN(C(=O)CSc1nc2ccccc2n1CC(=O)N(C)c1ccc(F)cc1)c1ccccc1	-16.9%	-21.1%[12.7 µM]	nt	29.5%	nt	-13.1%
COc1cc2nc(N3CCN(C(=O)OCc4ccccc4)[C@H](C(=O)NC(C)(C)C)C3)nc(N)c2cc1OC	-27.6%	7.08µM*	5.2%	12.9%	7.1%	-17.1%
Cc1ccc(NC(=O)CCN2CCN(C/C=C/c3ccccc3)CC2)cc1C	?	-2.5%[2.33 µM]	89.1µM*	-3.9%	-3.6%	?
CCCc1nc2ccccc2c(C(=O)N(CC)CC(=O)NCc2cccs2)c1CC	3.4%	35.5µM*	nt	22.3%	4.3%	8.2%
C[C@@H]1/C=C\CC(=O)OC[C@H](C)C(=O)N[C@@H](C)C(=O)OC1	nt	nt	-0.2%	nt	nt	nt
C=C1c2ccccc2NC(=S)N1Cc1ccc2c(c1)OCO2	-9.0%[11.4 µM]	31.6µM*	-20.0%	24.1%	-3.5%	-32.3%
COC(=O)[C@@]1(Cc2ccc(OC)cc2)[C@H]2c3cc(C(=O)N(C)C)n(CCF)c3C[C@H]2CN1C(=O)c1ccccc1	nt	nt	2.8%	nt	nt	nt
Cc1cc(SCC(=O)NC(=O)c2cccn2C)nc2ccccc12	?	50.1µM*	-21.1%	1.9%	nt	?
CCNc1nc(NCC)nc(N/N=C/c2ccc(O)c(O)c2)n1	-18.5%	39.8µM*	50.1µM*	36.7%	-10.5%	?
COc1ccc(C2=CC(c3ccccc3Cl)n3nc(-c4ccc(C)cc4)nc3N2)cc1 (stereo not given)	?	?	nt	-11.3%	nt	11.2µM*
CCCCOc1ccc(S(=O)(=O)N2CCN(c3ccc(N4CCN(CC)CC4)nn3)CC2)cc1	-18.2%	8.1%[2.33 µM]	nt	36.3%	9.8%	-4.1%
O=C1/C(=C/c2ccco2)SC(=S)N1CC1CCCO1 (stereo not given)	25.1µM*	?	17.8µM*	35.5µM*	15.8µM*	35.5µM*
Cc1cc(NCc2ccncc2)ccc1Br	17.8µM*	nt	79.4µM*	?	3.1%	50.1µM*
COc1ccc(NC(=O)CN2C(=O)/C(=C3\SC(=S)N(C4CCS(=O)(=O)C4)C3=O)c3ccccc32)cc1 (stereo not given)	-6.1%	nt	14.1µM*	?	nt	-20.4%
Cc1ccc2[nH]c(=O)c3cc(C(=O)NC(C)C)sc3c2c1	31.6µM*	-5.1%	-0.9%	35.6%[57 µM]	nt	-16.8%
Cc1nnc(C)n1/N=C/c1ccc2c(c1)OCCO2	12.8%	1.1%[59 µM]	12.2%	42.9%	-4.2%	nt
COc1cc(C(=S)N2CCOCC2)cc(OC)c1OC(=O)c1ccc(C)cc1	?	-40.2%	13.7%	-1.6%	-14.4%	-36.1%
Cc1ccc(CNC(=O)C2CC(c3cccc([N+](=O)[O-])c3)=NO2)o1 (stereo not given)	-29.8%	3.8%[59 µM]	44.7µM*	10.5%	-1.4%	-37.2%
COC(=O)CSc1nnc2n(-c3ccc(OC)cc3)c(=O)c3c4c(sc3n12)CCCCC4	-7.0%	-1.4%	-9.0%	36.6%	1.3%	6.0%
Cc1ccc2c(c1C)C(=O)C(=O)N2	-25.0%	nt	nt	15.8%	nt	nt
CN(C)C=Nc1nc2ccccc2nc1N1CCCC1	12.3%	44.7µM*	-28.2%	88.5%	0.3%[11.4 µM]	-0.3%
COc1ccc(-n2c(=O)c3c4c(sc3n3c(SCCC(C)C)nnc23)COC(C(C)C)C4)cc1 (stereo not given)	-3.5%	-4.7%[59 µM]	nt	32.0%	nt	0.9%
SMILES	JMJD2A Tudor inh	G9a inh	Sfp inh	HP1b binding inh	L3MBTL1 inh	BAZ2B inh
COc1cc(/C=N/Nc2ncc(C(F)(F)F)cc2Cl)cc(OC)c1OC	-15.7%	9.5%	3.3%	39.0%	1.4%	-2.8%
COc1cc2nc(N3CCN(C(=O)OCc4ccccc4)C(C(=O)NC(C)(C)C)C3)nc(N)c2cc1OC (stereo not given)	nt	5.62µM*!	nt	nt	nt	nt
COc1ccc(CNC(=O)C2CCN(S(=O)(=O)c3c(C)noc3/C=C/c3ccccc3F)CC2)cc1	-17.6%	22.4%[59 µM]	nt	14.4%[57 µM]	nt	-1.5%
Cc1cc(C)cc(NC(=O)CN(C)S(=O)(=O)c2ccc3[nH]c4c(c3c2)CCCC4)c1	?	?	nt	8.1%	nt	-34.6%
Cc1c(C(C)(C)C)c(C=S)n2ccccc12	50.1µM*	3.98µM*	50.1µM*	?	nt	-37.6%
COC(=O)c1ccn(CC(=O)NC2CCCCC2)n1	-18.9%	nt	11.8%	6.3%	nt	?
CC1=CC(c2ccccc2)n2nc(N3C(=O)c4ccccc4C3=O)nc2N1 (stereo not given)	-29.9%	-2.3%[12.7 µM]	-7.7%	29.5%	-7.5%	-37.2%
Cc1ccc(-c2c(C(=O)N/N=C/C3CCCCC3)nnn2-c2nonc2N)cc1	-3.0%	0.6%	14.9%	56.4%	nt	79.4µM*
O=[N+]([O-])c1ccc(N2CCN(Cc3ccc4c(c3)OCO4)CC2)nc1	?	nt	10.1%	0.8%	-12.7%	?
CN(CC(=O)Nc1ccc(Cl)cc1)C(=O)CCc1nc2sc3c(c2c(=O)[nH]1)CCCC3	-16.6%	50.1µM*	nt	2.6%	?	-0.1%
CC(C)(C)c1ccc(OCC(=O)NNC(=S)NC(=O)c2ccco2)c(Br)c1	?	28.2µM*	-4.3%	?	nt	-25.4%
CC(C)Oc1ccc(CNCC2(O)CCOC(C)(C)C2)cc1 (stereo not given)	2.24µM*	8.91µM*	-9.4%	?	14.7%	?
CC1=CC(C)(C)Nc2ccc(OC(=O)CCN3C(=O)c4ccccc4C3=O)cc21	-18.5%	20µM*	12.6%	?	-7.7%	35.5µM*
Cc1[nH]c(=S)n(CC2CCCO2)c1C (stereo not given)	28.2µM*	?	-27.9%	-16.1%	2.6%	-0.1%
O=c1c2c(-c3ccc(Cl)cc3)csc2ncn1/N=C/c1cccc([N+](=O)[O-])c1O	39.8µM*	39.8µM*	-6.1%	-17.3%	nt	50.1µM*
Cc1cc(C)cc(OCC(=O)NCCc2nc3ccccc3[nH]2)c1	-10.2%	10.3%[0.501 µM]	-1.0%	7.6%	1.3%	-2.1%
CCOc1ccc(CCNC(=O)CCn2c(=O)c3cccn3c3cccnc32)cc1	-10.3%	-4.5%[59 µM]	nt	15.8%	nt	?
CCOC(=O)Cc1csc(N/N=C\c2ccc(N(C)C)cc2)n1	39.8µM*	44.7µM*	?	-14.2%	nt	11.2µM*
CCCCCCCCCCCCCCC/C=C/[C@@H](O)[C@H](NC(=O)CCCCCCCCCCCCC)OC (tested in a mixture with another compound)	nt	20µM*	nt	nt	nt	nt
COC(=O)c1c(N)n(-c2ccc(NC(C)=O)cc2)c2nc3ccccc3nc12	-12.9%	?	-5.8%	34.7%	nt	-38.9%
